One may read the inhibition as the drop in the measured response relative to a control, in per cent.

Common to all, as to assay type: functional
In assay [1] the target is Solute carrier family 2, facilitated glucose transporter member 1 (Homo sapiens) (UniProt P11166). Nature of the assay: ST_JUDE_LEISH: Cytotoxicity at 2uM final concentration against transgenic Leishmania Mexicana promastigotes LmGLUT1 that are glucose transport deficient and complemented with the human glucose transporter GLUT1. Activity is measured by DNA content using SYBR green in vitro.

The target of assay [2] is Hexose transporter 1 (Plasmodium falciparum) (UniProt O97467). Description: ST_JUDE_LEISH: Cytotoxicity at 2uM final concentration against transgenic Leishmania Mexicana promastigotes LmPfHT that are glucose transport deficient and complemented with the Plasmodium falciparum hexose transporter. Activity is measured by DNA content using SYBR green in vitro.
In assay [3] the target is Glucose transporter (Leishmania mexicana) (UniProt O61059). Nature of the assay: ST_JUDE_LEISH: Cytotoxicity at 2uM final concentration against transgenic Leishmania Mexicana promastigotes LmGT2 that are glucose transport deficient and complemented with the L. Mexicana glucose transporter 2. Activity is measured by DNA content using SYBR green in vitro.

Chain of Solute carrier family 2, facilitated glucose transporter member 1 (Homo sapiens) (P11166 whole entry): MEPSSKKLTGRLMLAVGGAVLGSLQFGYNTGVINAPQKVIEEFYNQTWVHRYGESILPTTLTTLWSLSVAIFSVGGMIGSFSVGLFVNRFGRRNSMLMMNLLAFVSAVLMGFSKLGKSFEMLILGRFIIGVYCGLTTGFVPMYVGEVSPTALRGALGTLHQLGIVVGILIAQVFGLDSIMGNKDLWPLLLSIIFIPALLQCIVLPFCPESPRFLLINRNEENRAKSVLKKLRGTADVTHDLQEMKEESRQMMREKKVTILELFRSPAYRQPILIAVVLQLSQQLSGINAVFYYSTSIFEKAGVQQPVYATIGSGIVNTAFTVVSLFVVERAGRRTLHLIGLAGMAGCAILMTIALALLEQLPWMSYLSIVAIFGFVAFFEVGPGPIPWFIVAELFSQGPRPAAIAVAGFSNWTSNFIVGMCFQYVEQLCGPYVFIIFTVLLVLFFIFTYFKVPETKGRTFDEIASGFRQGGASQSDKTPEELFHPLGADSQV

On to `CCCCNC(=N)c1ccc(OCCCCCOc2ccc(C(=N)NCCCC)cc2)cc1`, for which the figures for the inhibition in assay [1], in assay [2] and in assay [3] were 5.34%, 2.05% and -0.11%, respectively.

In the case of `Cc1ccc(C)c(CC(=O)N2CCC(n3c(C)nc4ccc(F)cc43)CC2)c1`, the values for the inhibition in assay [1], in assay [2] and in assay [3] were 4.03%, 3.03% and 2.07%, respectively.

`N#Cc1ccc(-c2ccc(C(=O)NCCCCN3CCC(c4ccc5c(c4OCC(N)=O)CCCC5)CC3)cc2)cc1`: the inhibition came to 1.23% in assay [1], 0.2% in assay [2] and 1.1% in assay [3].

`COc1ccc(-c2ccc(S(=O)(=O)Nc3cc4c(cc3OC(C)C)CCNCC4)cc2)cc1`: the inhibition in assay [1] was -2.14%; in assay [2] it was -1.7%; in assay [3] it was -2.37%.

On to `COc1ccc2nccc([C@@H](O)CN3CCC(NCc4ccc(OC)c(NC(C)=O)c4)CC3)c2c1`, for which the results for the inhibition in assay [1], in assay [2] and in assay [3] were 0.33%, -2.04% and -1.41%, respectively.

As for `CN1CCN(c2ccc(Nc3c4ccccc4nc4ccccc34)cc2)CC1`, the inhibition in assay [1] is 7.02%; in assay [2], 6.39%; in assay [3] it was 5.74%.

As to `O=C(/C=C/c1ccc(Cl)cc1)NCCCCCN1CCC(c2c[nH]c3ccccc23)CC1`, the inhibition in assay [1] was found to be 3.62%; in assay [2] it was 3.59%; in assay [3], 0.35%.

`Cc1cccc2nc(-c3cccc(-c4cccc(NC(=O)c5c[nH]cn5)c4)c3)[nH]c12`: the inhibition was 1.5% in assay [1], 0.24% in assay [2] and -1.05% in assay [3].

Take `COc1ccccc1-n1c(SCC(=O)Nc2ccccc2F)nc2cccnc21`: the inhibition in assay [1] stood at 2.95%; in assay [2], 1.38%; in assay [3], 2.25%.

For `CCOc1cc[nH]c(=O)n1`, the inhibition in assay [1] is -0.65%; in assay [2], 2.36%; in assay [3] it was -0.68%.

As to `CN1CCN(CCCNCc2cccc(-c3ccc(CNCCc4ccccc4)cc3)c2)CC1`, the inhibition was found to be 2.41% in assay [1], 3.07% in assay [2] and 1.49% in assay [3].

Regarding `N=C(N)NN=Cc1c2ccccc2c(Cl)c2cc(Cl)ccc12`, the inhibition came to 62.5% in assay [1], 26.4% in assay [2] and 29.3% in assay [3].

Regarding `CC(CO)(CO)NCc1cc2c3ccccc3c(CNC(C)(CO)CO)cc2c2ccccc12`, the values for the inhibition in assay [1], in assay [2] and in assay [3] were 5.4%, 2.65% and 2.67%, respectively.
